# Data as given in PMC8384837, “Expanding the binding specificity for RNA recognition by a PUF domain”.
# Numbering of substitutions follows the chain as printed.
# Key:
# Assay in all cases: yeast three-hybrid, YBZ-1, SC-Leu-His + 0.5 mM 3-AT, 4 days
# Details in all cases: tags: N-Gal4 AD-HA kept; label: inside an RPR1-promoter hybrid RNA with tandem MS2 sites; ssRNA
# PUM1 PUF domain R1-QWK = PUM1 PUF domain R1-QWK (Homo sapiens, UniProt Q14671 828-1176, S863Q;R864W;Q867K)
# How it was run: (§1)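 Pumilio-1 PUF domain libraries, randomized (NNK) at the three base-contacting residues of each repeat, were co-expressed with matching RNA elements from a centromeric plasmid in strain YBZ-1 (LexA–MS2 coat fusion, HIS3 reporter). Transformants were plated on SC-Leu (input) and SC-Leu-His + 0.5 mM 3-AT (selection) for four days, and repeat regions were PCR-amplified and Illumina-sequenced. The interaction score is the log2 change in variant frequency from input to selection, with pseudocount 1 where absent.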
# PUM1 PUF domain R5-RSQ = PUM1 PUF domain R5-RSQ (Homo sapiens, UniProt Q14671 828-1176, C1007R;R1008S)
# How it was run: as §1
# PUM1 PUF domain R5-RHV = PUM1 PUF domain R5-RHV (Homo sapiens, UniProt Q14671 828-1176, C1007R;R1008H;Q1011V)
# How it was run: as §1
# PUM1 PUF domain R4-SRM = PUM1 PUF domain R4-SRM (Homo sapiens, UniProt Q14671 828-1176, N971S;H972R;Q975M)
# How it was run: as §1
# PUM1 PUF domain R6-IWL = biological target: T1, PUM1 PUF domain R6-IWL (Homo sapiens, UniProt Q14671 828-1176, N1043I;Y1044W;Q1047L)
# T1 sequence: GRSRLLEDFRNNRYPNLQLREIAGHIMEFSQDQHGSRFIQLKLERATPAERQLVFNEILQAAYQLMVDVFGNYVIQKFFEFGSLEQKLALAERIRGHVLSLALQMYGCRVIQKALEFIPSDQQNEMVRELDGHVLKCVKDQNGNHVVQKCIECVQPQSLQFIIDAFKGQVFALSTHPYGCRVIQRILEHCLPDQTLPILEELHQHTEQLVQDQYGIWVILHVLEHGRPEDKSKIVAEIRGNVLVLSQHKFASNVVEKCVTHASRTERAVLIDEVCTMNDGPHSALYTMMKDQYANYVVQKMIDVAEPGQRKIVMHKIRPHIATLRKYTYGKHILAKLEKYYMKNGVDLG
# How it was run: as §1
# PUM1 PUF domain R6-HHR = biological target: T2, PUM1 PUF domain R6-HHR (Homo sapiens, UniProt Q14671 828-1176, N1043H;Y1044H;Q1047R)
# T2 sequence: T1 sequence with I216H, W217H, L220R
# How it was run: as §1
# PUM1 PUF domain R3-VFY = PUM1 PUF domain R3-VFY (Homo sapiens, UniProt Q14671 828-1176, C935V;R936F;Q939Y)
# How it was run: as §1
# PUM1 PUF domain R5-EAC = PUM1 PUF domain R5-EAC (Homo sapiens, UniProt Q14671 828-1176, C1007E;R1008A;Q1011C)
# How it was run: as §1
# PUM1 PUF domain R5-RCV = PUM1 PUF domain R5-RCV (Homo sapiens, UniProt Q14671 828-1176, C1007R;R1008C;Q1011V)
# How it was run: as §1
# PUM1 PUF domain R3-RRS = PUM1 PUF domain R3-RRS (Homo sapiens, UniProt Q14671 828-1176, C935R;Q939S)
# How it was run: as §1
sequence,measurement,setting,value
GGCUAGAACUAGUGGAUCCCCCGGCGCCCGGCGGCUCGAGCCCGGGUAAGUGUAAAUCGUCUGCAUGCCGCCGGGCGCCAUGCCUGCAGGUCGACUCUAGAAAACAUG,binding signal,PUM1 PUF domain R1-QWK,5.98 log2 enrichment (interaction score)
GGCUAGAACUAGUGGAUCCCCCGGCGCCCGGCGGCUCGAGCCCGGGUAAGUGUUAAUAGUCUGCAUGCCGCCGGGCGCCAUGCCUGCAGGUCGACUCUAGAAAACAUG,binding signal,PUM1 PUF domain R5-RSQ,4.05 log2 enrichment (interaction score)
same,binding signal,PUM1 PUF domain R5-RHV,5.95 log2 enrichment (interaction score)
GGCUAGAACUAGUGGAUCCCCCGGCGCCCGGCGGCUCGAGCCCGGGUAAGUGUAUAUAGUCUGCAUGCCGCCGGGCGCCAUGCCUGCAGGUCGACUCUAGAAAACAUG,binding signal,PUM1 PUF domain R4-SRM,2.54 log2 enrichment (interaction score)
GGCUAGAACUAGUGGAUCCCCCGGCGCCCGGCGGCUCGAGCCCGGGUAAGUGUACAUAGUCUGCAUGCCGCCGGGCGCCAUGCCUGCAGGUCGACUCUAGAAAACAUG,binding signal,PUM1 PUF domain R4-SRM,2.16 log2 enrichment (interaction score)
GGCUAGAACUAGUGGAUCCCCCGGCGCCCGGCGGCUCGAGCCCGGGUAAGUGUAAAUAGUCUGCAUGCCGCCGGGCGCCAUGCCUGCAGGUCGACUCUAGAAAACAUG,binding signal,PUM1 PUF domain R5-RSQ,1.05 log2 enrichment (interaction score)
same,binding signal,PUM1 PUF domain R6-IWL,3.09 log2 enrichment (interaction score)
same,binding signal,PUM1 PUF domain R6-HHR,5.44 log2 enrichment (interaction score)
same,binding signal,PUM1 PUF domain R4-SRM,3.86 log2 enrichment (interaction score)
same,binding signal,PUM1 PUF domain R5-RHV,2.87 log2 enrichment (interaction score)
same,binding signal,PUM1 PUF domain R3-VFY,6.12 log2 enrichment (interaction score)
GGCUAGAACUAGUGGAUCCCCCGGCGCCCGGCGGCUCGAGCCCGGGUAAGUGUGAAUAGUCUGCAUGCCGCCGGGCGCCAUGCCUGCAGGUCGACUCUAGAAAACAUG,binding signal,PUM1 PUF domain R5-EAC,3.49 log2 enrichment (interaction score)
GGCUAGAACUAGUGGAUCCCCCGGCGCCCGGCGGCUCGAGCCCGGGUAAGUGUCAAUAGUCUGCAUGCCGCCGGGCGCCAUGCCUGCAGGUCGACUCUAGAAAACAUG,binding signal,PUM1 PUF domain R5-RSQ,4.6 log2 enrichment (interaction score)
same,binding signal,PUM1 PUF domain R5-RCV,2.81 log2 enrichment (interaction score)
same,binding signal,PUM1 PUF domain R5-RHV,5.74 log2 enrichment (interaction score)
GGCUAGAACUAGUGGAUCCCCCGGCGCCCGGCGGCUCGAGCCCGGGUAAGUGUAAUUAGUCUGCAUGCCGCCGGGCGCCAUGCCUGCAGGUCGACUCUAGAAAACAUG,binding signal,PUM1 PUF domain R3-RRS,3.9 log2 enrichment (interaction score)
same,binding signal,PUM1 PUF domain R3-VFY,5.89 log2 enrichment (interaction score)
